Where “and” joins values, the source holds several entries; their conditions need not be identical. Identical values can stand only once. Records with an inconclusive call do not appear. Calls of active or inactive are those of the source.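 The calls were made as follows: active = GFP signal above the screen-wide mean plus 3 SD, that is over about 124.5% of the solvent control; inconclusive = no reading because the compound's own fluorescence disturbed strain identification; inactive = the rest.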
Test: modulators of AGP1-GFP expression in yeast TOR pathway, primary screen, cell-based, multiplex flow cytometry, S. cerevisiae (AID 1887);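 also: AGP1-GFP fusion strain of S. cerevisiae within a five-strain barcoded multiplex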
Conditions: 3 h, at 10 µM, active compounds read high

GFP response, % of DMSO, inactive:
S=C(NCCOCCOCCNC(=S)Nc1ccccc1)Nc1ccccc1 97.4%
Cc1ccc(CN2CCN(Cc3cn[nH]c3C3CCCCC3)CC2CCO)cc1 (configuration not stated) 122%
OCCC1CN(Cc2ccccc2-c2ccco2)CCN1C1CCCC1 (configuration not stated) 110%
COc1ccc2oc(-c3ccco3)cc(=O)c2c1 83.7%
Nc1nc2c(nc(SCc3ccccc3Br)n2C2OC(CO)C(O)C2O)c(=O)[nH]1 (configuration not stated) 101%
O=C(CCC(=O)NCCO)NCCO 111%
Cc1cc(=O)[nH]c(=S)[nH]1 96.6%
CN(C)C(=O)Oc1cccc([N+](C)(C)C)c1 110% and 105%
COc1cc(/C=C/C(=O)O)cc(S(=O)(=O)NCCCO)c1OC 105%
COC(=O)c1sccc1NC(=O)Nc1ccccc1F 101%
CC1(C)C(=O)OC(/C=C\c2ccccc2)C(C)(C)C1=O (configuration not stated) 107%
O=C(/C=C/c1ccc(F)cc1)NC(=S)N1CCCCC1c1cccnc1 (configuration not stated) 112%
COc1cc2c(cc1OC)C1(CCCC1)CNC2c1cccc([N+](=O)[O-])c1 (configuration not stated) 92.8%
O=C(NCCO)c1ccc(Cl)c(Cl)c1 107%
N#C/C(=C\c1ccc(O)c(O)c1)C(=O)NCCCc1ccccc1 116%
CSCC[C@H](NC(=O)OC(C)(C)C)C(=O)N1CCC(C(=O)N[C@@H](C)C(=O)O)CC1 98.8%
Cc1cc(-c2nn(-c3ccccc3F)cc2CN2CCCC(O)C2)c(C)s1 (configuration not stated) 107%

Reference: PubChem BioAssay
